Where “and” joins values, the source holds several entries; their conditions need not be identical. Equal entries are not always repeated. Out of some 25,000 compounds screened, about 970 (3.9%) were called active. Inconclusive results (about 8%) are left out. The rule behind the calls is not given here. Shown is part of a subset that was picked to be rich in actives.
Key:
Assay in all cases: Primary Screen for Target Class Profiling of Small Molecule Inhibitors of Methyltransferases
[1] = target: Catechol O-methyltransferase (Homo sapiens) (UniProt P21964); settings: purified enzyme, MTase-Glo SAH luminescence; activity change, negative = inhibition: at 40 µM, stronger effect = lower value; outcome: 40 uM
Catechol O-methyltransferase (Homo sapiens), sequence (P21964 whole entry, looked up): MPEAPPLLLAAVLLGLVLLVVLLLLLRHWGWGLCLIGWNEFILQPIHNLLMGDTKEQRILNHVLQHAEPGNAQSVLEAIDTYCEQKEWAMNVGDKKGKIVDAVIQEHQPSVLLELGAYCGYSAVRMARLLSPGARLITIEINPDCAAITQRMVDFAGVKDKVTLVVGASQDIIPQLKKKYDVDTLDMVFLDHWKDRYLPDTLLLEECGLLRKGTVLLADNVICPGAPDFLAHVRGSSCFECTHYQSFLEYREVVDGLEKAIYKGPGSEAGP
Excerpt: (§1) PI: Matthew D. Hall Ph.D. and Quinlin M. Hanson Ph.D.
(§2) National Center for Advancing Translational Sciences (NCATS)
(§3) National Institute of Health (NIH), Rockville, MD
(§4) Target class profiling (TCP) is a chemical biology approach amenable to investigating understudied biological targets. TCP is achieved by developing a generalizable assay platform and applying it to screen a curated set of compound libraries against representative members of a target class. Small molecule methyltransferases (SMMTase) are a subclass of methyltransferase that act on metabolites to modulate signaling pathways, metabolize xenobiotics, or balance the available methyl pool. We screened four curated libraries totaling 27,574 unique compounds against the SMMTases nicotinamide N-methyltransferase (NNMT), phenylethanolamine N-methyltransferase (PNMT), histamine N-methyltransferase (HNMT), glycine N-methyltransferase (GNMT), catechol O-methyltransferase (COMT), and guanidinoacetate N-methyltransferase (GAMT). The data generated by this TCP can be leveraged for informed tool molecule development. For example, in the associated publication we identified a chemotype of HNMT-selective inhibitors. Additionally, we identified a putative SMMTase-selective inhibitor with potential as a tool molecule for studying broader methyltransferase biology.
(§5) High-through put screening assays were developed at the National Center for Advancing Translational Science (NCATS) for the enzymes NNMT, PNMT, HNMT, GNMT, COMT, and GAMT. Enzymatic activity was measured as a function of SAM cofactor conversion using the MTase Glo kit (Promega) for all enzymes. All assays were performed in 1536-well format with substrates and SAM concentrations at KM values. Enzyme concentration and assay timing were optimized for 10-20% SAM conversion. Initial screening of 27,574 compounds was done as single-point assays using the highest compound concentration (40 uM). […] These compounds were replated in 11-point dose response and assayed against NNMT, PNMT, HNMT, GNMT, COMT, GAMT, and a counter-assay. The IC50 and efficacy (maximal response) values were determined for each dose-response curve. These values are also accounted for in the area under the curve (AUC) values.
(§6) PROTOCOL TABLE (as described by Inglese J, Shamu CE and Guy RK. 2007)
(§7) SEQUENCE No. (e.g., 1, 2, 3, etc.); […] (e.g., Cells, Incubation, Reagent, etc.); VALUE; DESCRIPTION.
(§8) 1; Reagent; 2 uL; SMMTase Enzyme (2x) in reaction buffer, columns 1- 48.
(§9) 2; Reagent; 1 uL; SAM (4x) in reaction buffer, columns 1-48.
(§10) 3; Controls; 23 nL; DMSO in column 4; sinefungin in DMSO (0 uM - 40 uM) in 7-point 1:2 dilution series (n = 2) in column 2.
(§11) 4; Compounds; 23 nL; Columns 5-48.
(§12) 5; Reagent; 1 uL; Substrate (4x) in reaction buffer, columns 2-48.
(§13) 6; Time; 20-30 min; Incubation.
(§14) 7; Reagent; 1 uL; MTase-Glo reagent (5X), columns 1-48.
(§15) 8; Time; 30 min; Incubation.
(§16) 9; Reagent; 5 uL; MTase-Glo Detection reagent, columns 1-48.
(§17) 10; Time; 30 min; Incubation, luminescence evolution.
(§18) 11; Detection; Luminescence; ViewLux uHTS Microplate Imager (PerkinElmer).
(§19) NOTES (numbers refer to Sequence numbers above)
(§20) 1, 2, 5. White Medium Binding Greiner 1536-well plates (Cat #789175-F, Greiner Bio-One, Monroe, NC); Reaction buffer: 50 mM Tris, pH 8.0, 3 mM MgCl2, 1 mM EDTA, 50 mM NaCl, 1 mM DTT, and 0.1 mg/mL BSA. Evaporation was prevented by covering assay plates with metal lids containing holes to allow gas diffusion.
(§21) 1. Six SMMTase were profiled: HNMT, GNMT, PNMT, COMT, NNMT, GAMT
(§22) 5. The corresponding substrate was used for each enzyme: HNMT - 5.3 uM Histamine; GNMT - >500 uM Glycine; PNMT - 16.2 uM Norephinephrine; COMT - 13.7 uM Norephinephrine; NNMT - 3.8 uM Nicotinamide; GAMT - 2.5 uM Guanidinoacetate.6, 8, 10. Room temperature
(§23) 6. Final reaction conditions: 10 nM COMT, 5 uM SAM, 15 uM norepinephrine, 50 mM Tris, pH 8.0, 3 mM MgCl2, 1 mM EDTA, 50 mM NaCl, 1 mM DTT, and 0.1 mg/mL BSA; refer to tables 2 and S1 for specific timing.
8. […]

[2] = target: Glycine N-methyltransferase (Homo sapiens) (UniProt Q14749); settings: purified enzyme, MTase-Glo SAH luminescence; measured here: GNMT inhibition; at 40 µM; stronger effect = lower value
Glycine N-methyltransferase (Homo sapiens), sequence (Q14749 whole entry, looked up): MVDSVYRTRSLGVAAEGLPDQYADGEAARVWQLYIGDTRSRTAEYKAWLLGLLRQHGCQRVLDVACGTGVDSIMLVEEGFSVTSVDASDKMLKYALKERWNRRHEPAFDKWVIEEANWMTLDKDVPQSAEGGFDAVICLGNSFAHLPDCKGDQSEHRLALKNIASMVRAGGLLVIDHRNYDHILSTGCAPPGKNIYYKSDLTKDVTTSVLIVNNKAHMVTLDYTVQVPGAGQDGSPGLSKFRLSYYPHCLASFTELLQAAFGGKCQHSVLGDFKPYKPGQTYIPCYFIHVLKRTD
Excerpt: as §1, §2, §3, §4, §5, §6, §7, §8, §9, §10, §11, §12, §13, §14, §15, §16, §17, §18, §19, §20, §21, §22, §23
8. […]

[3] = target: Guanidinoacetate N-methyltransferase (Homo sapiens) (UniProt Q14353); settings: purified enzyme, MTase-Glo SAH luminescence; measured here: GAMT inhibition; at 40 µM; stronger effect = lower value
Excerpt: as §1, §2, §3, §4, §5, §6, §7, §8, §9, §10, §11, §12, §13, §14, §15, §16, §17, §18, §19, §20, §21, §22, §23
8. […]

[4] = target: Histamine N-methyltransferase (Homo sapiens) (UniProt P50135); settings: purified enzyme, MTase-Glo SAH luminescence; measured here: HNMT inhibition; at 40 µM; stronger effect = lower value
Histamine N-methyltransferase (Homo sapiens), sequence (P50135 whole entry, looked up): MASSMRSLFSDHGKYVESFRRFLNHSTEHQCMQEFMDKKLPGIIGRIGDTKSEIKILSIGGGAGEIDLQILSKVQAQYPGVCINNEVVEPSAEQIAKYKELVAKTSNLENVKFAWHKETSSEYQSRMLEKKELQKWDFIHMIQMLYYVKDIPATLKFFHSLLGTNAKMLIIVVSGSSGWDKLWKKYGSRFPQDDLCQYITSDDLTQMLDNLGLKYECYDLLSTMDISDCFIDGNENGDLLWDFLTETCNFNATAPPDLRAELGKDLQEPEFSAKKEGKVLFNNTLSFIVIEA
Excerpt: as §1, §2, §3, §4, §5, §6, §7, §8, §9, §10, §11, §12, §13, §14, §15, §16, §17, §18, §19, §20, §21, §22, §23
8. […]

[5] = target: Nicotinamide N-methyltransferase (Homo sapiens) (UniProt P40261); settings: purified enzyme, MTase-Glo SAH luminescence; measured here: NNMT inhibition; at 40 µM; stronger effect = lower value
Nicotinamide N-methyltransferase (Homo sapiens), sequence (P40261 whole entry, looked up): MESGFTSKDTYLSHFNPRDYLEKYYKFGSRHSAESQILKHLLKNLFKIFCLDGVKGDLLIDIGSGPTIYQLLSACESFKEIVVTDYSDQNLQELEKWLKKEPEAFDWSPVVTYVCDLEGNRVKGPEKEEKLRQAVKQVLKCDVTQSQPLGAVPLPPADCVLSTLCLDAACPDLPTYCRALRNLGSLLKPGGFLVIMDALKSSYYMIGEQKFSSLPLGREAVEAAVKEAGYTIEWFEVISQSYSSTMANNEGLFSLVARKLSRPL
Excerpt: as §1, §2, §3, §4, §5, §6, §7, §8, §9, §10, §11, §12, §13, §14, §15, §16, §17, §18, §19, §20, §21, §22, §23
8. […]

[6] = target: Phenylethanolamine N-methyltransferase (Homo sapiens) (UniProt P11086); settings: purified enzyme, MTase-Glo SAH luminescence; measured here: PNMT inhibition; at 40 µM; stronger effect = lower value
Phenylethanolamine N-methyltransferase (Homo sapiens), sequence (P11086 whole entry, looked up): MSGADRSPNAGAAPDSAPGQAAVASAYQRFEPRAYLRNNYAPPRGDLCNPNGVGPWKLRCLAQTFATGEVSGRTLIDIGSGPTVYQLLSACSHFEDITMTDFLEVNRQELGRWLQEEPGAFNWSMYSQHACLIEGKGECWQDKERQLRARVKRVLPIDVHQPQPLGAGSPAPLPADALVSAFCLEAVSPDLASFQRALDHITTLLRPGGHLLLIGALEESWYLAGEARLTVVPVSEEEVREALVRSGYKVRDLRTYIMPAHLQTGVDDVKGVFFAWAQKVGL
Excerpt: as §1, §2, §3, §4, §5, §6, §7, §8, §9, §10, §11, §12, §13, §14, §15, §16, §17, §18, §19, §20, §21, §22, §23
8. […]
% is set by controls: 0 for no effect and ±100 for the full control effect.

SMILES	activity change, negative = inhibition [1]	activity change, negative = inhibition [2]	activity change, negative = inhibition [3]	activity change, negative = inhibition [4]	activity change, negative = inhibition [5]	activity change, negative = inhibition [6]
CCOc1ccc(NC(=O)N2Cc3c(sc4c3CCCC4)-n3cccc3C2c2ccc(C)cc2)cc1 (configuration not stated)	-4.77% (inactive)	-7.14%	-5.05%	-0.466%	-12.8%	-3.68%
O=c1c2ccccc2n2c(=O)n(Cc3ccccc3)nc2n1Cc1ccc(F)cc1	6.23% (inactive)	9.17%	3.06%	12.4%	6.51%	5.22%
Cc1cc(Cl)ccc1OCC(=O)N1CC(CO)C2(CCNCC2)C1 (configuration not stated)	2.63% (inactive)	-0.912%	-2.42%	-7.34%	1.44%	4.28%
CCn1ccnc1CN(C)C(=O)c1cc(COc2ccccc2F)[nH]n1	4.03% (inactive)	-2.18%	-0.135%	-1.52%	-4%	-1.63%
Cc1ccc(NC(=O)Cn2nc3n(C(C)C)c(=O)c4ccc(C(=O)NC5CCCCC5)cc4n3c2=O)cc1	2.74% (inactive)	4.18%	4.48%	8.87%	1.86%	2.8%
CCNc1ccnc(N2C[C@H]3CN(C(=O)N(C)C)C[C@@]3(C(=O)O)C2)n1	1.84% (inactive)	0.021%	1.18%	0.65%	1.12%	-1%
Cc1cn(CCN2CCN(c3ccccc3-c3cc(C#N)cc(C(=O)NCCCN4CCCC4)c3)CC2)c2ccccc12	-11% (active) and 25.9% (active)	0.523% and -14.2%	12%	-86.5% and -77.8%	-17.4% and 7.48%	-1.62% and 35.5%
C=C(C)Cn1c(=O)[nH]c2ccccc21	7.05% (inactive)	-1.89%	0%	7.74%	13.6%	4.12%
COc1ccccc1-c1[nH]nc2ncc(C(=O)N3CCN(Cc4ccccc4)CC3)nc12	-63.8% (active)	-70.9%	-63.7%	-73.4%	-59.4%	-76.7%
CCCN1C(=O)c2cc(C(=O)N3CCC(C)CC3)nn2CC1(C)C(=O)NC1CCCC1 (configuration not stated)	-0.787% (inactive)	-3.38%	3.26%	4.03%	-4.98%	-1.07%
CCn1cc(S(=O)(=O)N2CCC(C3CCN(C(=O)NC)CC3)C2)cn1 (configuration not stated)	-3.73% (inactive)	-4.19%	-5.14%	-1.51%	-10.1%	9.89%
CN1C(=O)c2cc(C(=O)N3CCN(Cc4ccccc4)CC3)nn2CC1(C)C(=O)NCc1ccccc1 (configuration not stated)	1.23% (inactive)	5.09%	0.749%	4.84%	6.08%	-8.04%
Cc1c(NS(=O)(=O)c2cccc3c2C(=O)c2ccccc2C3=O)c(=O)n(-c2ccccc2)n1C	-6.91% (inactive)	-20.9%	3.01%	-5.26%	-8.5%	-27%
COc1ccccc1CCN1C(=O)c2ccc(-c3ccco3)n2CC1(C)C(=O)NC1CCCCCC1 (configuration not stated)	-0.859% (inactive)	-4.07%	0%	-1.27%	-3.86%	-2.83%
CCCN1C(=O)c2cc3sccc3n2CC1(C)C(=O)NC1CCC(C)CC1 (configuration not stated)	0.545% (inactive)	0.536%	4.2%	-0.49%	0.936%	-2.48%
COc1ccc(C(=O)N2CCN(C(=O)N3CC4CC(C3)[C@H]3CCCC(=O)N3C4)CC2)c(OC)n1 (some centres not stated)	1.98% (inactive)	-0.248%	0.955%	0.52%	-3.64%	0.052%
COc1cccc(S(=O)(=O)N2CCC([C@H]3[C@@H](OC)C(=O)N3C(C)C)CC2)c1	-16.7% (inactive)	-11%	-0.234%	-8.83%	-11.7%	-7.58%
CN1CCCN(S(=O)(=O)c2cccs2)c2ccccc21	-6.9% (inactive)	-11.1%	-3.04%	-16.1%	-12.8%	-18.8%
Cc1cnc(-c2ccccc2)n1CCNC(=O)CCC1CCCC1	-2.65% (inactive)	-4.13%	-6.61%	-3.82%	-12.7%	-3.43%
CCCNC(=O)Cn1ccc2cc(S(=O)(=O)N3CCCCC3)ccc21	4.84% (inactive)	9.68%	1.89%	7.8%	9.14%	4.01%
Cc1ccc(N2C(=O)c3cc4sccc4n3CC2(C)C(=O)NC2CCCCC2C)cc1 (configuration not stated)	-3.6% (inactive)	-2.03%	1.51%	-1.92%	-1.16%	-6.83%
Cc1c(NC(=O)c2cc(C(N)=O)nc3cc(F)ccc23)c(C(F)(F)F)nn1Cc1ccc(C#N)cc1	-4.71% (inactive)	-5.91%	-2.28%	3.43%	-13.8%	1.39%
Cc1ccc(N2C(=O)c3cc(-c4ccco4)nn3CC2(C)C(=O)NC2CCCCC2)cc1Cl (configuration not stated)	-4.47% (inactive)	-10.8%	2.7%	-6.61%	-7.94%	-7.34%
CCCS(=O)(=O)N1CCCC(Cc2noc(-c3cnccn3)n2)C1 (configuration not stated)	-2.88% (inactive)	-4%	-4.91%	-0.21%	-5.94%	-4.02%
COc1ccc(NC(=O)CSc2nnc3n(CCCOC(C)C)c(=O)c4ccccc4n23)cc1	6.36% (inactive)	1.3%	1.9%	7.77%	6.56%	5.87%
COc1ccc(NC(=O)c2ccc(-c3ccc(C(=N)N)cc3C)cc2)cc1N1CCN(C)CC1	-7.6% (active)	-8.27%	-7.77%	-66.3%	-22.1%	-8.76%
CC(C)CCNC(=O)c1ccc2c(=O)nc3c(-c4ccc(Cl)cc4)n[nH]n3c2c1	-1.51% (inactive)	-1.88%	4.17%	-4.65%	0.687%	-0.404%

From PubChem BioAssay AID1745853 (National Center for Advancing Translational Sciences (NCATS), 2022)
